V-ATPase pHluor: regulators of yeast V-ATPase proton pumping, primary screen, pHLuorin cytosolic pH fluorescence; response, % at 10 µM; actives 0.37% (n = 350,000); S. cerevisiae; AID 504577, 2011; in the data active = response mostly above about 7.3%, no sharp cut-off; inactive = mostly below about 5.4%; note: actives read high
HTR5A ag ctr: HTR5A agonists in luminescence cell assay, primary screen, counter-screen for OPRM1-OPRD1 heterodimer agonist project, full-deck HTS. activation, % at 9.3 µM. actives 0.61% (n = 340,000). cell-based; in the data active = activation mostly above about 9.5%, no sharp cut-off; inactive = mostly below about 7.6%;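 note: 0% = cells with vehicle only and 100% = reference agonist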
Target sequence (P47898 whole entry, looked up): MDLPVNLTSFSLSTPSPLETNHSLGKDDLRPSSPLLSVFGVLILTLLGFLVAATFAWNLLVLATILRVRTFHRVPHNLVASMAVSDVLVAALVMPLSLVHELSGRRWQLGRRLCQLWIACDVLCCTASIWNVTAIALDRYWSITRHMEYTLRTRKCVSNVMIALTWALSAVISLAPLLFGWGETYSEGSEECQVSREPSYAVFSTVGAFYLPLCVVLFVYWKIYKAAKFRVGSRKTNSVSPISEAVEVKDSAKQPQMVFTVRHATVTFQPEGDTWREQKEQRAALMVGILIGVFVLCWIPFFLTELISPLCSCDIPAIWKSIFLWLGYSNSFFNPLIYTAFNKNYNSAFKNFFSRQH
OPRM1-OPRD1 ag: agonists of OPRM1-OPRD1 heterodimerization, primary screen, cell-based, luminescence; Mu-type opioid receptor (Homo sapiens) + Delta-type opioid receptor (Homo sapiens), …; cells; activation, % at 9.3 µM; actives 0.3% (n = 340,000); AID 504326, 2011; in the data active = activation above about 18%;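 note: 0% = vehicle-treated cells and 100% = reference agonist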
beta cell repl: inducers of MIN6 beta-cell proliferation, primary screen, ATP luminescence, uHTS; MIN6 cells proliferation, ATPlite luminescence, 48 h; cells starved in 0.2% serum; 100% = growth in 10% serum; proliferation, % at 10 µM; actives 0.29% (n = 330,000);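 active = compounds whose signal lies at least 3.5 SD above the mean of all wells on their plate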;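 note: 0% = DMSO-treated cells in low-serum medium and 100% = 10% serum control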
MOR-DOR inv ag: inverse agonists of MOR-DOR heterodimerization, primary screen, cell-based, luminescence; actives 0.21% (n = 340,000); AID 504357, 2011; cell-based MOR-DOR heterodimer luminescence, inverse agonism; Mu-type opioid receptor (Homo sapiens) + Delta-type opioid receptor (Homo sapiens), …; inhibition, % at 9.3 µM; in the data active = inhibition above about 22%, passing the limit was not always enough;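 note: 0% = cells with DMSO and 100% = wells without cells with DMSO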
HTR5A inv ag: HTR5A inverse agonists in luminescence cell assay, primary screen, counter-screen for OPRM1-OPRD1 heterodimer inverse agonist project, full-deck HTS; HTR5A cell line, inverse agonism; inhibition, % at 9.3 µM; AID 504634, 2011; actives 0.083% (n = 340,000); in the data active = inhibition mostly above about 23%, no sharp cut-off; inactive = mostly below about 18%;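 note: 0% = cells with DMSO and 100% = no-cell wells with DMSO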
OPRM1-D1 inv cf: inverse agonists of MOR-DOR heterodimerization, confirmation, cell-based, luminescence. shares compounds with MOR-DOR inv ag. cells expressing OPRM1/OPRD1 heterodimer. inhibition, % at 9.3 µM. actives 20% (n = 580); in the data active = inhibition above about 32%;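 note: 0% = cells with DMSO and 100% = wells lacking cells with DMSO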
HTR5A inv count: HTR5A inverse agonists, counter-screen for OPRM1-OPRD1 inverse agonist project, cell-based, luminescence | inhibition, % at 9.3 µM | 580 tested, under 10 active | shares compounds with MOR-DOR inv ag | HTR5A-expressing cells, inverse agonism; call rule not given here;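 note: 0% = cells with DMSO and 100% = no-cell wells with DMSO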
VATPase regulator: yeast V-ATPase proton pumping modulators, confirmation, S. cerevisiae, pH-sensitive GFP, second cherry-pick | shares compounds with V-ATPase pHluor | S. cerevisiae pHLuorin cytosolic pH, V-ATPase proton transport | response, % at 10 µM | actives 2% (n = 980); in the data active = response above about 24%;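 note: plate controls were vehicle wells for no effect and positive control wells for full effect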
* = called active by the depositor; i = inactive; x = not tested or not shown. Most compounds without a hit are left out; they make up all but 1.7% or so of the library.

SMILES	V-ATPase pHluor	HTR5A ag ctr	OPRM1-OPRD1 ag	beta cell repl	MOR-DOR inv ag	HTR5A inv ag	OPRM1-D1 inv cf	HTR5A inv count	others
Cc1ccc(SCC(=O)OCC(=O)N(CC(C)C)C2CCS(=O)(=O)C2)cc1C (stereo not drawn)	-1	1	-4	-2	24*	-2	-24	-28
CCOC(=O)c1ccc(NC(=O)C(=O)NCc2ccncc2)cc1	11*	-2	0	-1	0	14	x	x	VATPase regulator=1
CC(=O)NCCSC(=O)c1ccc(F)cc1	-2	2	-1	-1	6	15	x	x	VATPase regulator=0
O=C(NNC(=O)C1CCCO1)c1ccc([N+](=O)[O-])cc1 (stereo not drawn)	4	-2	-3	0	15	1	x	x
CC(=NNC(=S)Nc1ccccc1)c1ccccn1	1	x	x	x	x	x	x	x
CC1CCCN(c2ccc(/C=C(\C#N)c3nn(-c4ccccc4)c(N)c3C#N)cc2[N+](=O)[O-])C1 (stereo not drawn)	-1	-2	-5	-4	29*	-1	-256	-29
O=C(c1ccco1)C(O)c1ccco1 (stereo not drawn)	1	-10	-14	1	70*	35*	-444	-54
COC(=O)c1[nH]c(=O)c2ccccc2c1O	-5	-5	-10	-2	42*	12	-152	-8
Cc1nn(C)c(C)c1NS(=O)(=O)c1c(C)n[nH]c1C	-4	1	-3	1	17	-5	x	x
Cc1cccc(Oc2sc(C(=O)c3ccccc3)c(N)c2C#N)c1	-1	11	4	-4	-17	-27	x	x
C=CCOC(=O)C1=C[C@H](c2csc3ccccc23)C[C@H](OCc2ccc(CO)cc2)O1	-4	4	0	-8	0	6	x	x
O=C1C(=O)N(CCCc2ccccc2)c2ccccc21	1	-3	-9	-6	43*	5	90*	2
O=C(Cn1nnc2ccccc21)OCC(=O)c1ccc(Cl)c(Cl)c1	1	-3	-13	-3	71*	12	-106	-23
O=S(=O)(NC1CCCCC1)c1ccc(N2CCOCC2)nc1	0	4	-1	-1	5	-24	x	x
COc1ccc(NC(=O)/C(Cl)=C(/Cl)S(=O)Cc2ccc(Cl)cc2)cn1 (stereo not drawn)	1	-4	-8	-5	41*	11	-13	14
CCCc1cc(=O)oc2cc(OCc3nn[nH]n3)ccc12	-1	4	-2	3	8	7	x	x
COc1ccc(C2=NN(CN3C(=O)C(=O)c4ccccc43)C(c3ccc(OC)cc3)C2)cc1 (stereo not drawn)	-3	-9	-6	1	44*	27	i	1
O=C(NNC(=S)NCC1CCCO1)c1cc(Br)ccc1Cl (stereo not drawn)	0	-2	-8	-1	33*	5	5	13
Cc1cc(C)c(N=C2C(=O)Nc3ccccc32)c(C)c1	2	-5	-9	6	48*	19	-37	-32
Nc1cc(=O)[nH]c(SCC(=O)N2CCN(S(=O)(=O)c3ccc4ccccc4c3)CC2)n1	-1	-4	-3	0	15	11	x	x
Cc1ccc(S(=O)(=O)c2nc(S(C)(=O)=O)sc2N2CCCC2)cc1	-1	4	-1	0	3	7	x	x
Cc1ccc(N2CCN(C(=S)Nc3ccccc3C)CC2)cc1	-2	3	-1	-2	6	-13	x	x
Cc1ccc(Cl)c2c1NC(=O)C2=O	7	-4	-19	-3	86*	23	74*	9
C/C(=C\C(=S)Nc1ccccc1)Nc1ccccc1	-1	-10	-6	-2	31*	14	-22	2
Fc1ccc(NC(=S)Nc2nccs2)cc1	-3	-3	-6	-6	29*	11	-8	9
SMILES	V-ATPase pHluor	HTR5A ag ctr	OPRM1-OPRD1 ag	beta cell repl	MOR-DOR inv ag	HTR5A inv ag	OPRM1-D1 inv cf	HTR5A inv count	others
Cc1ccc(C(=O)CCC(=O)N2CCN(c3ccccc3O)CC2)cc1	11*	2	7	-2	-43	-13	x	x	VATPase regulator=-3
FC(F)(F)c1cnc(NNC(=S)Nc2cccnc2)c(Cl)c1	-1	-7	-12	-7	66*	29	45*	42
O=C(COC(=O)c1cc(S(=O)(=O)NCc2ccccc2)ccc1O)c1cc2ccccc2o1	1	-3	-8	-3	41*	9	-209	-8
COc1ccccc1OCC(O)CN1CCN(C(=O)c2ccccc2)CC1 (stereo not drawn)	1	0	-3	1	16	-1	x	x
Cc1n[nH]c(=S)n1-c1ccc(Cl)cc1	-2	5	-4	-3	18	16	x	x	VATPase regulator=-2
CCOC(=O)CC1(NC(=O)C2CCC(=O)N(CCc3ccccc3)C2)CCCCC1 (stereo not drawn)	-1	2	-3	-1	15	8	x	x
O=c1c2cc(Br)ccc2[nH]c(=S)n1Cc1ccccn1	4	-1	-11	0	64*	2	-93	-20
CC(=O)C1=C(C)Nc2ncnn2C1c1ccccc1F (stereo not drawn)	-1	-4	-2	0	10	16	x	x
Cc1cc(Cl)ccc1NC(=S)NCC(O)c1ccccc1 (stereo not drawn)	15	2	0	-4	2	-6	x	x
CC(C)(C)c1nnc(NC(=S)Nc2ccccc2)s1	-1	-4	-7	-1	38*	11	-17	6
Cc1c(C)c2ccc(OC(C)C(=O)NCCc3c[nH]c4ccccc34)cc2oc1=O (stereo not drawn)	-3	9	-3	3	15	12	x	x
Fc1ccccc1NC(=S)NNc1ncc(C(F)(F)F)cc1Cl	-3	-8	-8	0	44*	16	-59	-2
